Assay outcomes deposited in PubChem by Buhrlage Lab, Dana-Farber Cancer Institute and Novartis Institutes for BioMedical Research (Cambridge, Mass).
Compounds with a hit are over-represented: about 14% of the library has one in this group of screens.
USP8 inh: human USP8 deubiquitinase inhibition | inhibition, % at 20 µM | purified USP8, Ub-rhodamine cleavage fluorescence, 30 min | hit rate 4.2% among 47,000 | P40818
USP10 inh: human USP10 deubiquitinase inhibition; purified USP10, Ub-rhodamine fluorescence, 60 min; hit rate 1.1% among 47,000; inhibition, % at 20 µM
USP30 block: inhibitors of human USP30 deubiquitinase; Q70CQ3; purified USP30, Ub-rhodamine cleavage fluorescence; inhibition, % at 25 µM; hit rate 5.3% among 47,000
Target sequence (Q70CQ3 whole entry, looked up): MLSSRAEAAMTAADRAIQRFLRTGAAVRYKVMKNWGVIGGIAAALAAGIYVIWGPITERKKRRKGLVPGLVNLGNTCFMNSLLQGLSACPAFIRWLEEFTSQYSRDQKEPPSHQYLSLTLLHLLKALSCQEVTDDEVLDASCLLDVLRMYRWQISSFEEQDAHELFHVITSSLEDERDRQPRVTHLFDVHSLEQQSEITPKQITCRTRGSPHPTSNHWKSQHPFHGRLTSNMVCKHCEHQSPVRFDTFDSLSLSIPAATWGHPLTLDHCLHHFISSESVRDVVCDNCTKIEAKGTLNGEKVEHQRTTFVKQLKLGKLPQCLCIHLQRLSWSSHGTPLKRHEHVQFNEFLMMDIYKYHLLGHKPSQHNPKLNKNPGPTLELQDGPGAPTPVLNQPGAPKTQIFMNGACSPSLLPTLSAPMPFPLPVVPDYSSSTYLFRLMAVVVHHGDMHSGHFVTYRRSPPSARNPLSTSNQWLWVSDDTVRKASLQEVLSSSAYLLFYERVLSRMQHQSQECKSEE
USP17 inh: human USP17-like deubiquitinase inhibition. A8MUK1. inhibition, % at 50 µM. hit rate 6.5% among 47,000. purified USP17, Ub-rhodamine cleavage fluorescence, 3 h
USP28 block: inhibitors of human USP28 deubiquitinase; Q96RU2; AID 1645857; purified USP28, Ub-rhodamine cleavage fluorescence, 30 min; hit rate 3% among 47,000; inhibition, % at 25 µM
Numbers stand for hits. No stated cut-off is given here; in the data, active means inhibition above about 30%; inactive means the rest.

How did COC(=O)c1nn(-c2ccc(Cl)cc2)c(=O)cc1Sc1ccc(C)cc1 do in these assays?
USP8 inh: 52.9; USP10 inh: inactive; USP30 block: inactive; USP17 inh: inactive; USP28 block: inactive

What do the screens show for `Cc1ccc(-c2ncc(C(=O)Nc3ccccc3Cl)c(-c3ccncc3)n2)cc1`?
USP8 inh: 31.3; USP10 inh: inactive; USP30 block: inactive; USP17 inh: inactive; USP28 block: inactive

How did Cc1nn(-c2ccccc2)c2nc(C(F)(F)F)[nH]c(=O)c12 do in these assays?
USP8 inh: inactive; USP10 inh: inactive; USP17 inh: inactive

Results for Cc1cc(C(=O)N2CC(C(=O)Nc3ccc4c(c3)OCCO4)C2)no1 ?
USP8 inh: inactive; USP10 inh: inactive; USP30 block: inactive; USP17 inh: inactive; USP28 block: inactive

How did O=C(NCc1ccc(Cl)cc1)c1cc2c(s1)-c1ccccc1OC2 do in these assays?
USP8 inh: 74; USP10 inh: 44; USP30 block: 55; USP17 inh: 87; USP28 block: inactive

What do the screens show for `CC(=O)Nc1cccc(C(=O)Nc2ccc(N3CCCC3=O)cc2)c1`?
USP8 inh: inactive; USP10 inh: inactive; USP30 block: inactive; USP17 inh: inactive; USP28 block: inactive

Results for COc1ccc(Br)c(-c2nc(CS(=O)(=O)c3ccc(F)cc3)no2)c1 ?
USP8 inh: inactive; USP10 inh: inactive; USP30 block: 38; USP17 inh: inactive; USP28 block: inactive

How did O=C(Nc1ccc(CN2CCOCC2)cc1)C1CCCN(c2ncccn2)C1 (centres undefined) do in these assays?
USP8 inh: inactive; USP10 inh: inactive; USP30 block: inactive; USP17 inh: inactive; USP28 block: inactive

What do the screens show for `CCOc1ccc(CC(=O)N(C)c2nc3c(s2)CCc2occc2-3)cc1`?
USP8 inh: inactive; USP10 inh: inactive; USP30 block: inactive; USP17 inh: inactive; USP28 block: inactive

What do the screens show for `CCCCNC(=O)CSc1nnc(-c2cc3ccccc3n2C)o1`?
USP8 inh: inactive; USP10 inh: inactive; USP30 block: 72; USP17 inh: 56; USP28 block: inactive

How did Cn1c(=O)c2cc(C(=O)Nc3ccccc3)cnc2n(-c2ccc(F)cc2)c1=O do in these assays?
USP8 inh: inactive; USP10 inh: inactive; USP30 block: inactive; USP17 inh: inactive; USP28 block: inactive

How did COc1cc(Cn2nnc3ccccc32)cc(Br)c1O do in these assays?
USP8 inh: inactive; USP10 inh: inactive; USP30 block: inactive; USP17 inh: inactive; USP28 block: 38

How did CC(C)(C)OC(=O)N1CCN(C(=O)Cn2c(=O)nc(-c3ccccc3)c3ccccc32)CC1 do in these assays?
USP8 inh: inactive; USP10 inh: inactive; USP30 block: 59; USP17 inh: 33; USP28 block: inactive

How did O=C(Nc1ccccc1)c1ccn(COc2ccccc2F)n1 do in these assays?
USP8 inh: inactive; USP10 inh: inactive; USP30 block: inactive; USP17 inh: inactive; USP28 block: inactive

Results for COC(=O)c1ccc(Nc2c(C#N)cnc3ccc(Cl)cc23)cc1 ?
USP8 inh: inactive; USP10 inh: inactive; USP30 block: 33; USP17 inh: inactive; USP28 block: inactive

Results for COc1ccc(CC(=O)N2CCN(c3ccc(-n4cccn4)nn3)CC2)cc1 ?
USP8 inh: inactive; USP10 inh: inactive; USP30 block: 33.9; USP17 inh: inactive; USP28 block: inactive

How did Nc1c2c(nc3cc(Cl)ccc13)CCCC2=O do in these assays?
USP8 inh: 44.8; USP10 inh: inactive; USP30 block: inactive; USP17 inh: inactive; USP28 block: inactive

What do the screens show for `CN(C)c1ccc(C(CNC(=O)Cc2ccc(Cl)cc2)N2CCCC2)cc1` (centres undefined)?
USP8 inh: inactive; USP10 inh: inactive; USP30 block: inactive; USP17 inh: inactive; USP28 block: inactive

How did Cc1cccc(C(=O)NC(Cc2ccccc2)c2nc3ccccc3[nH]2)c1 (centres undefined) do in these assays?
USP8 inh: inactive; USP10 inh: inactive; USP30 block: inactive; USP17 inh: inactive; USP28 block: inactive

What do the screens show for `COc1cc2c(=O)n(CCCC(=O)NCC3CCCO3)c(=O)n(CC(=O)c3ccc(Cl)cc3)c2cc1OC` (centres undefined)?
USP8 inh: inactive; USP10 inh: inactive; USP30 block: inactive; USP17 inh: inactive; USP28 block: inactive

What do the screens show for `CCOc1cc(C2C3=C(CC(C)(C)CC3=O)Nc3onc(C)c32)ccc1O` (centres undefined)?
USP8 inh: inactive; USP10 inh: inactive; USP30 block: 45.2; USP17 inh: 50.9; USP28 block: inactive

How did COCCCn1cnc2c([nH]c3ccc(Br)cc32)c1=O do in these assays?
USP8 inh: inactive; USP10 inh: inactive; USP17 inh: 65

How did CC(C)NC(=O)[C@H]1C[C@@H]2CN(S(=O)(=O)N(C)C)C[C@H]1O2 do in these assays?
USP8 inh: inactive; USP10 inh: inactive; USP30 block: inactive; USP17 inh: inactive; USP28 block: inactive

Results for c1ccc2c(c1)CCN(c1ncnc3c1[nH]c1ccccc13)C2 ?
USP8 inh: 44; USP10 inh: inactive; USP30 block: inactive; USP17 inh: inactive; USP28 block: inactive

Results for O=C(NCc1ccc(F)cc1)Nc1cccc2ccccc12 ?
USP8 inh: 71; USP10 inh: inactive; USP30 block: 40; USP17 inh: 40; USP28 block: inactive

Results for O=C(Cn1c(=O)n(Cc2ccc3c(c2)OCO3)c(=O)c2ncccc21)NCc1ccco1 ?
USP8 inh: inactive; USP10 inh: inactive; USP30 block: inactive; USP17 inh: 49; USP28 block: inactive

Results for O=C(Nc1ccc(Br)cn1)c1nc2ccccc2nc1N1CCCCC1 ?
USP8 inh: inactive; USP10 inh: inactive; USP30 block: inactive; USP17 inh: inactive; USP28 block: inactive

What do the screens show for `COc1ccc(N(C)S(=O)(=O)c2cccc(C(=O)OCC(=O)N(Cc3ccccc3)C(C)C)c2)cc1`?
USP8 inh: inactive; USP10 inh: inactive; USP30 block: 30; USP17 inh: inactive; USP28 block: inactive

How did COc1ccccc1NS(=O)(=O)c1ccc(-c2c(C)noc2C)cc1 do in these assays?
USP8 inh: inactive; USP10 inh: inactive; USP30 block: inactive; USP17 inh: inactive; USP28 block: inactive

Results for Cc1ccccc1CNC(=O)C1CCN(C2=NS(=O)(=O)c3ccccc32)CC1 ?
USP8 inh: inactive; USP10 inh: inactive; USP30 block: 32; USP17 inh: inactive; USP28 block: inactive

What do the screens show for `O=C(NC1CCCc2ccccc21)c1cnn(-c2ccccc2)c1-n1cccc1` (centres undefined)?
USP8 inh: inactive; USP10 inh: inactive; USP30 block: 32; USP17 inh: inactive; USP28 block: inactive

Results for CN(Cc1ccccc1)S(=O)(=O)c1ccc2[nH]cc(C(=O)NCc3cccs3)c(=O)c2c1 ?
USP8 inh: inactive; USP10 inh: inactive; USP30 block: inactive; USP17 inh: 60; USP28 block: inactive

What do the screens show for `CC1CC(=O)Nc2cc(S(=O)(=O)Nc3ccc(F)cc3F)ccc2S1` (centres undefined)?
USP8 inh: inactive; USP10 inh: inactive; USP30 block: inactive; USP17 inh: inactive; USP28 block: inactive

How did CC(=O)c1ccc(NS(=O)(=O)c2cc(C)cc3c2OCCN3C)cc1 do in these assays?
USP8 inh: inactive; USP10 inh: inactive; USP30 block: inactive; USP17 inh: inactive; USP28 block: inactive

How did CN(Cc1ccc2c(c1)OCO2)C(C(=O)Nc1ccc(F)cc1)c1ccccc1 (centres undefined) do in these assays?
USP8 inh: inactive; USP10 inh: inactive; USP30 block: 39; USP17 inh: inactive; USP28 block: inactive
